Assay results from PubChem BioAssay AID2315 (National Center for Advancing Translational Sciences (NCATS), 2010).
Among all 290,000 compounds or so, about 27,000 (9.3%) were called active. No stated cut-off is given here; in the data, active means inhibition mostly above about 28% (no sharp cut-off); inactive means mostly below about 43%. Many of the other results were omitted from the sample, so actives are more common in it than they were.

Experiment: A qHTS for Small Molecule Inhibitors of Shiga Toxin; further: 0% is about no effect
Conditions: Vero cells, Shiga toxin protein synthesis inhibition reporter; at 38.7 µM, hits give high values

| Compound | inhibition |
| --- | --- |
| Cc1ccc(-c2c3c(=O)n(C)c(=O)n(C)c3cn2-c2ccccc2O)cc1 | 38.5% (inactive) |
| Cn1c(CC(=O)Nc2ccccc2)nnc1SCC(=O)c1ccccc1 | 0.707% (inactive) |
| O=C(/C=C/c1ccc([N+](=O)[O-])cc1)NCCSCc1ccco1 | -2.44% (inactive) |
| COc1ccc(CCNC(=O)c2cc(-c3ccc4c(c3)OCO4)on2)cc1OC | -10.3% (inactive) |
| Cc1cccc(CC(=O)N2CCN=C2SCc2ccc([N+](=O)[O-])cc2)c1 | 2.92% (inactive) |
| O=C(CSc1n[nH]c(=O)n1-c1ccccc1)Nc1ccccc1C(F)(F)F | -2.01% (inactive) |
| O=C(NCc1ccco1)c1ccc([N+](=O)[O-])cc1Cl | -6.09% (inactive) |
| CCOC(=O)C1CCN(C(=O)COc2cccc3ccccc23)CC1 | 34.7% (active) |
| COc1cc(NC(=O)NCC2CCN(Cc3ccc(C)cc3)CC2)cc(OC)c1OC | 19.7% (inactive) |
| Cc1cc(S(=O)(=O)c2cc3ccc(O)c(C)c3oc2=O)ccc1F | 23.1% (inactive) |
| CC(CNC(=O)c1ccc(Br)o1)NC(=O)c1ccc(Br)o1 (stereo not drawn) | 10.2% (inactive) |
| COc1cccc(C(=O)N2CCC(n3nccc3NC(=O)C3CCOC3)CC2)c1 (stereo not drawn) | -9.25% (inactive) |
| CC(C)C(=O)N1CC(=O)Nc2ccc(F)cc2C1c1ccc(F)cc1 (stereo not drawn) | -3.75% (inactive) |
| CC(C)[C@H](NC(=O)N1c2ccccc2NC(=O)[C@@H]1C(C)C)C(=O)N[C@H](C(=O)O)c1ccccc1 | 3.44% (inactive) |
| O=S(=O)(NCc1ccco1)c1cnc(Cl)c(Cl)c1 | -12.1% (inactive) |
| Cc1cccc(N(C)C(=O)c2cc(S(=O)(=O)N3CCCCC3)c[nH]2)c1 | -6.21% (inactive) |
| CC(C)(C)C1CCc2c(sc3nc(SCC(N)=O)nc(N)c23)C1 (stereo not drawn) | 42.9% (active) |
| Cc1ccc(C(=O)N/C(=C\c2cn(C)c3ccccc23)C(=O)N2CCN(C)CC2)cc1 | -1.79% (inactive) |
| CCN(CC(=O)NCCCN1CCOCC1)S(=O)(=O)c1cc(Cl)ccc1Cl | 10.6% (inactive) |
| CCCC(=O)N(CCN1CCOCC1)c1nc2ccc(OCC)cc2s1 | 1.4% (inactive) |
| O=C(NCc1cccnc1)C(=O)Nc1nc(-c2ccccc2)cs1 | 98% (active) |

| Compound | inhibition |
| --- | --- |
| CCOC(=O)C1CCN(S(=O)(=O)c2ccc3c(c2)N(C(C)=O)CCO3)CC1 | 15.1% (inactive) |
| C=CCN(C(=O)Cn1ncc2c1-c1cc(C)ccc1OC2)c1ccccc1 | -10.9% (inactive) |
| O=C(Nc1ccc2c(c1)OCO2)C1CC(c2c(F)cccc2Cl)=NO1 (stereo not drawn) | 72.1% (active) |
| S=C(NCCc1ccccc1)NCC1CCCO1 (stereo not drawn) | 0% (active) |
| c1ccc(-n2ncc3c(N4CCCC4)ncnc32)cc1 | 27.5% (inactive) |
| CCOc1ccc(C(=O)NC(=S)Nc2ccc(NC(=O)C(C)C)cc2)cc1[N+](=O)[O-] | -4.8% (inactive) |
| O=C(NC(Cc1ccccc1)C(=O)O)/C(=C\c1ccccc1)NC(=O)c1ccco1 (stereo not drawn) | -11.9% (inactive) |
| Cc1ccc(-c2ccnc3[nH]n(-c4ccccc4)c(=O)c23)cc1 | 17.7% (inactive) |
| CCOC(=O)CC1(NC(=O)c2cc(COc3cncc(Cl)c3)on2)CCCCC1 | -11.8% (inactive) |
| CC(C)C(=O)OCC(=O)Nc1ccc2c(c1)CCC2 | 14.2% (inactive) |
| CN1C(=O)C(CC(=O)Nc2ccccc2)S/C1=N/c1nccs1 (stereo not drawn) | -5.12% (inactive) |
| Cc1ccccc1-c1nnn(CC(=O)c2ccc(S(=O)(=O)N3CCCC3)cc2)n1 | -5.14% (inactive) |
| CC(C)CCN(C(=O)c1csnn1)C(C(=O)NC1CCCC1)c1ccccc1 (stereo not drawn) | -3.8% (inactive) |
| Cc1ccc(C(=O)NCCN2CCOCC2)cc1C | 19% (inactive) |
| CCOc1ccc(N(CC(=O)Nc2ccccc2F)S(=O)(=O)c2c(C)[nH]c(=O)[nH]c2=O)cc1 | -4.99% (inactive) |
| C=CCNc1cnn(-c2ccc(C)cc2)c(=O)c1Cl | 127% (active) |
| COc1ccc(C2=NN(C(=O)c3ccccc3C(=O)O)C(c3ccccc3O)C2)cc1 (stereo not drawn) | 162% (active) |
| C=CCNC(=O)c1ccccc1SCc1c(C)noc1C | -38.8% (inactive) |
| Cc1cc(OCc2ccc(C(=O)Nc3ccc(C(=O)O)cc3)o2)ccc1Cl | 2.97% (inactive) |
| COc1ccc(/C=N/Nc2nc3ccccc3c(=O)[nH]2)cc1 | 60.8% (active) |
| c1ccc(-c2noc(-c3cccs3)n2)nc1 | 15% (inactive) |

| Compound | inhibition |
| --- | --- |
| S=c1[nH]c(-c2cccs2)cn1-c1ccccc1 | 58.2% (active) |
| COc1cccc(Cn2cc(/C=N/NC(=O)c3cc(O)cc(O)c3)c3ccccc32)c1 | -3.1% (inactive) |
| COc1cc2ccccc2cc1C(=O)Nc1ccccc1C | 32.5% (active) |
| COc1cccc(CNS(=O)(=O)c2csc(C(N)=O)c2)c1 | 9.09% (inactive) |
| Cc1cc(Nc2ccc(C(=O)N3CCCCC3)cc2)c2cccc(C)c2n1 | -5.1% (inactive) |
| Cc1ccc(S(=O)(=O)c2c[nH]c3ccc(Cl)cc3c2=O)cc1 | -4.43% (inactive) |
| CC1=NOC(=O)/C1=C\c1ccccc1 | -4.49% (inactive) |
| COc1ccccc1CC(=O)Nc1ccc([N+](=O)[O-])cc1OC | 2.24% (inactive) |
| COc1ccc(CNC(=O)CCN2C(=O)c3ccccc3C2=O)cc1 | 4.69% (inactive) |
| COC(=O)c1ccc(/C=N/N2C(C)CCCC2C)cc1 (stereo not drawn) | 66.3% (active) |
| CCS(=O)(=O)C1=NSC2=NC(=O)/C(=C\c3cc(C)n(-c4cccc(OC)c4)c3C)C(=N)N21 | 21.9% (inactive) |
| CCc1nc(SCC(=O)NNC(=O)c2ccc(C)cc2)c2ccccc2n1 | -1.93% (inactive) |
| CCC(=O)Nc1ccc2c(c1)nc(CCN1CCN(c3ccccn3)CC1)n2C | -4.67% (inactive) |
| CC(OC(=O)c1ccc2noc(-c3ccccc3)c2c1)C(N)=O (stereo not drawn) | 1.23% (inactive) |
| O=C(c1cccc(Cl)c1)N1CCN(Cc2ccccc2)CC1 | -19.8% (inactive) |
| Cc1cccc(C)c1NC(=O)C(Cl)C(=O)c1ccccc1 (stereo not drawn) | -15.6% (inactive) |
| O=C(Nc1ccc2c(c1)OCCO2)c1ccncc1 | 117% (active) |
| COc1ccc(N2CCN(C(=O)[C@@H](NC(=O)c3cc(OC)cc(OC)c3)C(C)C)CC2)cc1 | 2.67% (inactive) |
| O=C(c1ccc(F)cc1)N1CCC(n2nnc3ccccc32)CC1 | 111% (active) |
| COCCCNC(=O)[C@H]1N2C(=O)c3ccccc3C2SC1(C)C (stereo partly drawn) | -3.4% (inactive) |
| COc1ccc(C(=O)CN(C(=O)c2ccc(Cl)cc2)N2C(=O)c3ccccc3C2=O)cc1 | -9% (inactive) |
